A selection: hits, their analogues and other compounds. The true share with any hit is near 8.7%.
JMJD2A Tudor = JMJD2A Tudor domain (human) inhibition; O75164; AID 504339; 390,000 compounds, 4.4% hits; Potency, µM (highest dose often 114 µM), inactives show at the top dose activity change, negative = inhibition, most hits filed as inhibitors; AlphaScreen JMJD2A-Tudor / H3K4me3 peptide binding; further: on the % scale 0 is the no-effect control and ±100 the full control effect; nearly all actives have a fitted effect of over 50% in size
Target sequence (O75164 whole entry, looked up, the tested form may be a part): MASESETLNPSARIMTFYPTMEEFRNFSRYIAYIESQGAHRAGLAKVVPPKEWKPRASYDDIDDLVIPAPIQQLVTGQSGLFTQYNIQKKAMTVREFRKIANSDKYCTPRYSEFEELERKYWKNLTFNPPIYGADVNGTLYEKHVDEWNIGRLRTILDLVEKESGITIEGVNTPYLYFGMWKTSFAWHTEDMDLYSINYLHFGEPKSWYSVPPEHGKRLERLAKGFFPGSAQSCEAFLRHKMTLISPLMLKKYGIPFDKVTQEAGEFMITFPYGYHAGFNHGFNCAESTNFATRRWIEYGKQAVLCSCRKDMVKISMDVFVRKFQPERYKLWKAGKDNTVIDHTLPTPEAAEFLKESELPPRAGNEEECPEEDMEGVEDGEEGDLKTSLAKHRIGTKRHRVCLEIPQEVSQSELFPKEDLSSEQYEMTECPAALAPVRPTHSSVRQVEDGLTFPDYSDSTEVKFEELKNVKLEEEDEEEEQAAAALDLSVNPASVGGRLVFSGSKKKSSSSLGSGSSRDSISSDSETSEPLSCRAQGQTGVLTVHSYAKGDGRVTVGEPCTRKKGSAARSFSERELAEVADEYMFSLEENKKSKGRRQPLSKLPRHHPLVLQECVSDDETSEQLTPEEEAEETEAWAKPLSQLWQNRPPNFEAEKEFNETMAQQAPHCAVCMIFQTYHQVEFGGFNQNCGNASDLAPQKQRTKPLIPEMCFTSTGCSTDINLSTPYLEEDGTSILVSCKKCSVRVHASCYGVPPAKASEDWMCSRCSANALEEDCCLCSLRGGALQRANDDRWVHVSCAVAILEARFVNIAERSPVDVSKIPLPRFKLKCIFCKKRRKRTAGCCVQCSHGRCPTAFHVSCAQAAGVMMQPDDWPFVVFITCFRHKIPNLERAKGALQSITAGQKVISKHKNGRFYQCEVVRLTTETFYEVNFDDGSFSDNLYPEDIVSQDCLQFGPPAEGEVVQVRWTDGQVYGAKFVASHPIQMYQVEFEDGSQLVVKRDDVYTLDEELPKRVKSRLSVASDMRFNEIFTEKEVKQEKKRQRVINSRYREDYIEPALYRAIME
12-LOX inh = blocks human arachidonate 12S-lipoxygenase. AID 1671190. Potency, µM (series often up to 108 µM), for the others: top-dose activity change, negative = inhibition, most hits filed as inhibitors. P18054. 580,000 compounds, 1.1% hits. purified 12hLO, xylenol orange hydroperoxide absorbance; further: on the % scale 0 is the no-effect control and ±100 the full control effect
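Purified human 12hLO at 150 nM in 25 mM Hepes, 0.01% Triton X-100, pH 7.0, preincubated 15 min at room temperature with compound. Reaction started with 40 uM arachidonic acid, 30 min at room temperature. Hydroperoxide measured by Fe-xylenol orange, 573/405 nm absorbance ratio.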
Sfp inh = Sfp phosphopantetheinyl transferase inhibition; Q9F4F7; Biochemical Sfp PPTase activity, qHTS; Potency, µM, without a hit: largest response in the series, negative = inhibition, hits mostly inhibitors; 310,000 compounds, 3.5% hits;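 further: the enzyme is Sfp with the accession as filed and its product quenches rhodamine fluorescence; 0% = enzyme reaction without inhibitor and -100% = no enzyme wells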
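Step 1, compound plus 15 nM Sfp-PPTase, 15 min, room temperature. Step 2, add rhodamine-CoA (5 uM) and BHQ-2-YbbR (12.5 uM). Step 3, read 525/598 nm fluorescence at 0 and 30 min.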
G9a block = blocks human histone lysine methyltransferase G9a; Q96KQ7; G9a H3K9 monomethylation, AlphaScreen, 2 h; Potency, µM (titrated, usually from 102 µM), for inactives: at the top dose activity, negative = inhibition, hits mostly inhibitors; 350,000 compounds, 8.8% hits; AID 504332; further: on the % scale 0 is the no-effect control and ±100 the full control effect; nearly all actives have a fitted effect of over 75% in size
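Readings reflect AlphaScreen signal from monomethyl-H3K9 antibody detection. HMT at 20 nM; substrate b-H3K9 500 nM; cofactor SAM 20 uM; 2 h RT reaction; compounds tested as titrations in qHTS with 15 min preincubation.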
BAZ2B block = BAZ2B (human) inhibition. 360,000 compounds, 4.4% hits. AlphaScreen BAZ2B-H3K14Ac peptide displacement. Q9UIF8. Potency, µM (highest dose often 114 µM), for the others: at the top dose activity change, negative = inhibition, most hits filed as inhibitors; further: on the % scale 0 is the no-effect control and ±100 the full control effect; nearly all actives have a fitted effect of over 60% in size
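Multi-concentration screen (max 110 uM) measuring displacement of acetylated histone H3 peptide from BAZ2B by AlphaScreen, using 50 nM protein, 50 nM peptide and 10 ug/mL streptavidin donor plus Ni-chelate acceptor beads.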
HP1b chromo inh = HP1-beta chromodomain-methylated histone interaction inhibition | P83916 | AlphaScreen HP1-beta / biotin-H3K9me3 peptide binding | Potency, µM (highest dose often 114 µM), for inactives: top-dose activity change, negative = inhibition, actives largely listed as inhibitors | 390,000 compounds, 0.56% hits; further: nearly all actives have a fitted effect of over 70% in size
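AlphaScreen: HP1-beta (50 nM) preformed 30 min with biotin-H3(1-18)K9me3 peptide (50 nM) in PBS pH 7.4, 0.01% Tween-20. Compound added for 30 min at RT, then streptavidin donor/nickel chelate acceptor beads (10 ug/mL) for 30 min.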
* marks the source's active call; other numbers are inactive results; u = inconclusive; x = no result given; [ ] = remark or other dose. The call rests on the fitted dose curve; in most records, active means well fitted curve in the direction sought with a large enough effect; inconclusive means small, poorly fitted or top-dose-only effect, or another doubt; inactive means no such curve, though single readings can be large; an effect the other way counts as inactive or inconclusive. Potency means the concentration at half of the fitted maximal effect.

SMILES | JMJD2A Tudor | 12-LOX inh | Sfp inh | G9a block | BAZ2B block | HP1b chromo inh
O=C(NNC(=O)c1csc(-c2ccccc2)n1)c1ccccc1 | x | 8.4% | x | x | x | x
O=C(OCCCc1ccccc1)c1c2ccccc2cc2ccccc12 | x | -45.1% | x | x | x | x
COc1ccc(F)cc1S(=O)(=O)NC1CCc2nnc(C)n2CC1 (centres undefined) | x | 68.8% | x | x | x | x
CCn1c2c(c(=O)n1-c1ccccc1)CCN(CCCc1ccccc1)C2 | x | 28.2µM* | x | x | x | x
CCS[C@H]1CCN2C(=O)c3cc(-c4ccccc4)ccc3NC(=O)[C@H]12 | x | 7.5%[176 µM] | x | x | x | x
CCOC(=O)C1(C)NC(c2cccs2)C2C(=O)N(c3ccc(OC)cc3)C(=O)C21 (centres undefined) | 10µM* | -3.2% | 15.0% | 4.0% | 2.1% | 2.9%
Cc1ccc(-c2n[nH]c(=S)n2C)cc1Cl | 3.16µM* | u | u | u | 0.1% | -32.5%
CC(Sc1nc2cc([N+](=O)[O-])ccc2n1-c1ccc(F)cc1)C(=O)NCc1ccc2c(c1)OCO2 (centres undefined) | u | -12.9% | 2.24µM* | u | u | -12.9%
COCCOc1cc(=O)n2c(c1C(=O)NC1CCCCCC1)CCOCC2 | x | 89.8% | x | x | x | x
Cc1cc(C)cc(NC(=O)CCS(=O)(=O)c2cccc3nsnc23)c1 | -22.9% | -11.6% | x | -6.7%[59 µM] | -6.3% | 6.7%
COc1ccc(/C=N/Nc2ccccn2)cc1OC | -20.0% | 181.4% | 56.2µM* | 1.2% | -27.5% | 27.4%
COc1ccc2c(c1)CCc1c(C(=O)NCc3cccnc3)noc1-2 | -0.7% | 12.0% | -7.1% | 39.8µM* | 14.6% | 23.2%
CC(=O)N/C(=C\c1ccc(C)o1)C(=O)NCc1ccccc1 | -28.3% | -3.4% | -4.2% | 70.8µM* | -1.5% | 42.7%
O=C(c1ccncc1)N1CCC(c2nc(C3CCOCC3)no2)C1 (centres undefined) | x | 34.9% | x | x | x | x
O=C(COC(=O)c1ccccn1)Nc1ccccc1Cl | 31.6µM* | u | u | 10µM* | u | -0.6%
Cc1ccc(C(=O)/C=C/c2ccc(-c3ccc(C)c(Cl)c3)o2)cc1 | x | 14.1µM* | x | x | x | x
COc1ccc(CCNC(=O)c2ccc(N3CC4CC(C3)[C@H]3CCCC(=O)N3C4)nc2)cc1OC (some centres undefined) | x | 22.1% | x | x | x | x
COc1ccc(Br)cc1/C=N/OC(C)=O | x | -2.2% | x | x | x | x
O=C(Nc1cc(S(=O)(=O)Nc2ccc(Cl)cc2)ccc1N1CCCCC1)c1ccc(F)cc1 | u | u | 14.1µM* | 10µM* | -0.4% | u
Cc1ccccc1OC(=O)c1ccc(-c2ccccc2)cc1 | x | 0.7% | x | x | x | x
CCn1c(-c2ccccc2)csc1=Nc1ccc(S(=O)(=O)O)cc1 | -32.4% | 2.0% | 15.9% | 17.8µM* | -35.4% | -22.0%
O=C(c1cc(C(F)(F)F)cc(C(F)(F)F)c1)N1CCCC(CO)C1 (centres undefined) | x | 9.0% | x | x | x | x
CN(C)S(=O)(=O)c1cccc(NC(=O)CSc2nc3ccccc3n2-c2ccccc2)c1 | -25.0% | -6.6% | -14.3% | 79.4µM* | -7.2% | -0.9%
N#Cc1cccc(NC(=O)CSc2sc3c(O)cc(=O)[nH]c3c2C#N)c1 | u | -2.6% | u | u | u | -19.9%
Cc1ccc(S(=O)(=O)NC(CC(N)=O)C(=O)O)cc1 (centres undefined) | u | u | -6.7% | 15.8µM* | 4.5% | 14.2%
SMILES | JMJD2A Tudor | 12-LOX inh | Sfp inh | G9a block | BAZ2B block | HP1b chromo inh
O=C(NCCO)c1ccc2c3n(nc2c1)-c1ccc(Cl)cc1CO3 | 0.0% | -12.2% | 89.1µM* | -6.1%[12.7 µM] | 6.5% | 36.9%
O=C(CSc1nnc(NC(=O)C2CC(=O)N(c3ccc(F)cc3)C2)s1)NCc1ccco1 (centres undefined) | u | u | -22.0% | 44.7µM* | -33.6% | 17.8%
Cn1c(=O)[nH]c(=O)c2c1nc(N1CCCCC1)n2C/C=N/Nc1ccc(C(=O)O)cc1 | -3.7%[11.4 µM] | -1.8% | -6.7% | 70.8µM* | -18.0% | 36.2%
COc1ccc(OC)c(CNc2ccc3c(c2)CCC3)c1 | u | -8.0% | -2.1% | 31.6µM* | u | u
Cc1ccc(NS(=O)(=O)c2ccc(NC(=O)N3CCCCC3)cc2)cc1 | 2.8% | -1.2% | 10.1% | x | 2.5% | 47.4%
CCOc1ccc(-c2[nH]ncc2-c2ccc(Br)cc2)c(O)c1 | x | 28.2µM* | x | x | x | x
Nc1c(C(=O)Nc2cccc(C(=O)O)c2)sc2nc3c(cc12)CCCC3 | -23.5% | u | 20.3% | 44.7µM* | -3.6% | 34.5%
CCCS(=O)(=O)N(C)C1CCc2nn(CC3CC3)c(=O)n2CC1 (centres undefined) | x | 58.7% | x | x | x | x
N#Cc1ccc(NC(=O)NCCNc2ccccn2)cc1 | x | 25.5% | x | x | x | x
Cc1ccc(C)c(OCC(=O)c2ccc3c(c2)N(C(C)C(=O)NCC2CCCO2)C(=O)CO3)c1 (centres undefined) | x | 19.8% | x | x | x | x
O=c1[nH]c(Cc2ccc(F)cc2)nc2scc(-c3ccc(F)cc3)c12 | u | u | -78.5% | 3.55µM* | 3.3% | u
O=C(NCCNS(=O)(=O)c1cccc2nonc12)c1ccc2cc[nH]c2c1 | x | 8.5% | x | x | x | x
COc1ccccc1-n1c(=S)[nH]c2c(sc(=S)n2-c2ccccc2)c1=O | u | -11.2% | 13.3% | -6.9% | -16.0% | 22.5%
Cc1nnc(N/N=C/c2cccc(OCc3ccc(Cl)c(Cl)c3)c2)n1N | u | 17.8µM* | 70.8µM* | 10µM* | u | -4.8%
COc1ccc(C2NC(=S)N(c3ccccc3)C(C)=C2C(=O)Nc2ccccc2)cc1 (centres undefined) | -24.6% | u | 89.1µM* | u | 1.2% | -6.4%
O=C1/C(=C\c2ccc(O)cc2)SC(=S)N1Cc1ccccc1 | u | u | -10.0% | x | 50.1µM* | u
CCc1ccc(/C=C2\SC(=S)N(CCCC(=O)Nc3ccccc3C(=O)O)C2=O)cc1 | u | u | -0.9% | 31.6µM* | u | 2.2%
COc1ccc(NC(=O)N2CCc3nc4cc[nH]n4c(=O)c3C2)cc1 | x | 8.0% | x | x | x | x
